From PubChem
Sampled rows, rich in hits. Any-hit rate of the full collection: about 3.8%.
Nrf2 block: inhibitors of Nrf2 signaling; A549 ARE-Fluc reporter, luciferase luminescence, 18-24 h; Potency, µM (series often up to 46 µM), usual class: inhibitors; 360,000 compounds, 2.1% hits; AID 504444; also: nearly all actives have a fitted effect of over 60% in size
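Nrf2 activity is the BugLite luminescence, read 15 min after reagent at room temperature, following CellTiter-Fluor cytotoxicity readout (30 min, 37C). Compound titrations were applied for 18-24 h to 5000 A549 ARE_Fluc cells/well in 5% FBS OPTI-MEM.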
A549 viability: kills or reduces viability of A549 cells in Nrf2 counter-screen; AID 504648; A549 ARE-Fluc cells, CellTiter-Fluor viability, 18-24 h; 390,000 compounds, 0.16% hits; Potency, µM (titrated, usually from 46 µM), usual class: inhibitors
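A549 ARE_Fluc cells in 5% FBS OPTI-MEM were exposed to compounds in concentration-response for 18-24 h at 37 deg C. Viability was read by CellTiter-Fluor fluorescence (Ex 405/Em 525) after 30 min, before the luciferase read.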
HepG2 tox-1: HepG2 cytotoxicity, counter-screen for TGF-b inhibitors | HepG2 CAGA-GFP viability, ATP luminescence, 18 h | Potency, µM (doses to about 46.1 µM), hits mostly cytotoxic | 410,000 compounds, 0.76% hits
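HepG2 CAGA-GFP cells (1000/well, DMEM with 1% FBS) received compound, then TGF-beta at 500 pg/mL final, and were incubated 18 hours at 37 degrees C. Viability was read by CellTiter-Glo luminescence. Media-only wells were set as complete cell-killing and DMSO as no toxicity.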
ATXN2 expr inh: inhibitors of ATXN2 expression; HEK-293 ATXN2-luciferase reporter, luminescence, 24 h; Potency, µM (top dose mostly 57 µM), usual class: inhibitors; 360,000 compounds, 0.72% hits; also: nearly all actives have a fitted effect of over 55% in size
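qHTS (up to 57 uM final) was run with 24 h compound exposure of reporter cells at 37 °C. Each well was multiplexed: SteadyGlo luminescence measured ATXN2-luciferase expression after a fluorogenic Gly-Phe-AFC viability readout (25 uM final).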
TGFb inhibitor: blocks TGF-b signaling. HepG2 CAGA-GFP TGF-b/SMAD3 reporter, GFP fluorescence, 18 h; TGF-beta stimulated, 500 pg/mL final. AID 588855. 410,000 compounds, 1.2% hits. Potency, µM (doses to about 46.1 µM), actives largely listed as inhibitors; also: nearly all actives have a fitted effect of over 65% in size
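HEPG2 CAGA-GFP cells (1000/well, DMEM with 1% FBS) were pre-incubated 2 h at 37 degrees C, given compound by pin tool, then stimulated with TGF-beta at 500 pg/mL final for 18 h before per-cell GFP fluorescence imaging.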
ATXN viability: reduces viability in counter-screen for ATXN expression inhibitors; 400,000 compounds, 0.49% hits; Potency, µM (top dose mostly 56.7 µM), usual class: cytotoxic; S2 cells (HEK-293 line with an ATXN2-luciferase reporter) viability, CellTiter-Fluor protease fluorescence, 24 h; also: nearly all actives have a fitted effect of over 40% in size
TGFb CAGA inh: TGF-b pathway inhibition, cherry-pick retest | shares compounds with TGFb inhibitor | HepG2 CAGA-GFP TGF-b reporter, GFP fluorescence, 18 h; cells stimulated with TGF-beta, 500 pg/mL | Potency, µM (top dose mostly 46.1 µM), usual class: inhibitors | 1,600 compounds, 63% hits | AID 720534; also: nearly all actives have a fitted effect of over 65% in size
HepG2 tox-2: toxic to HepG2 cells in TGF-b counterscreen | shares compounds with TGFb inhibitor | HepG2 CAGA-GFP viability, ATP luminescence, 18 h; cells stimulated with TGF-beta, 500 pg/mL | Potency, µM (top dose mostly 46.1 µM), most hits filed as inhibitors | 1,600 compounds, 27% hits | AID 720535; also: nearly all actives have a fitted effect of over 70% in size
TGFb CCL64 inh: orthogonal confirmation of TGF-b inhibitors in CCL64 cells; shares compounds with TGFb inhibitor; CCL64 CAGA-GFP reporter, TGF-b stimulated, GFP fluorescence, 18 h; Potency, µM (doses to about 46.1 µM), actives largely listed as inhibitors; 1,600 compounds, 41% hits; AID 720536; also: nearly all actives have a fitted effect of over 65% in size
COP TGFb inh: blocks TGF-b signaling in HepG2 COP reporter | shares compounds with TGFb inhibitor | HepG2 COP-GFP TGF-b reporter, GFP fluorescence, 18 h; cells stimulated by added recombinant TGF-beta | Potency, µM (doses to about 46.1 µM), hits mostly inhibitors | 1,600 compounds, 3% hits | AID 720537; also: nearly all actives have a fitted effect of over 70% in size
A number is an active result; n = inactive; u = inconclusive; x = no result shown; [ ] = remark or other dose. Calls follow the shape of the dose curve; as a rule, active = well fitted curve in the direction sought with a large enough effect; inconclusive = small, poorly fitted or top-dose-only effect, or another doubt; inactive = no such curve, though single readings can be large; an effect the other way counts as inactive or inconclusive.

SMILES	Nrf2 block	A549 viability	HepG2 tox-1	ATXN2 expr inh	TGFb inhibitor	ATXN viability	TGFb CAGA inh	HepG2 tox-2	TGFb CCL64 inh	COP TGFb inh
COc1cccc(C(c2cccc(OC)c2)c2ccccc2C(=O)O)c1	n	n	n	n	n	n	x	x	x	x
COc1ccc(-c2ccc(CN3C(C(C)C)C(=O)N(Cc4cn(CC5CCCCC5)nn4)CCS3(=O)=O)cc2)cc1OC (centres undefined)	x	x	n	n	n	n	x	x	x	x
CCOC(=O)CC(=O)NC1(Cc2ccc(O)cc2)CCCCC1	n	n	n	n	n	n	x	x	x	x
Cc1cc(C)cc(NS(=O)(=O)c2ccc(-c3cnc(C4CC4)o3)cc2)c1	n	n	n	x	7.94µM	n	8.2µM	u	5.17µM	n
CC(N=Cc1c(O)c2ccccc2oc1=O)C(=O)O (centres undefined)	u	n	n	n	n	n	x	x	x	x
O=C(Nc1ccc(Cl)cc1)Nc1nnc(-c2ccncc2)s1	u	u	n	u	u	u	x	x	x	x
O=C(Nc1cccc(NC(=O)c2ccccc2Cl)c1)c1ccc([N+](=O)[O-])o1	n	n	n	u	3.5µM	u	1.3µM	6.5µM	8.2µM	u
COC(=O)C1=C(C(=O)OC)[C@]2([C@@H]3CC=CCN[C@@H](Cc4ccccc4)C(=O)N3Cc3ccccc3)C=C[C@H]1O2	n	n	n	n	u	n	x	x	x	x
O=C(Cc1nnc(-c2nc3ccccc3[nH]2)o1)Nc1cc(C(F)(F)F)ccc1Cl	n	n	x	x	x	x	x	x	x	x
COc1ccc(C(NC(=O)C(C)C)c2ccc3cccnc3c2O)cc1 (centres undefined)	u	n	n	3.2µM	4.5µM	n	n	u	7.3µM	n
COc1ccc(C(NC(C)=O)c2cc(Cl)c3cccnc3c2O)cc1 (centres undefined)	u	n	n	4.5µM	7.1µM	n	u	u	13µM	n
O=C(O)c1ccccc1NC(c1ccccc1)c1ccc2cccnc2c1O (centres undefined)	u	n	n	u	8.9µM	u	6.5µM	u	15µM	n
COc1ccccc1NS(=O)(=O)c1cccc(NC(=O)Nc2ccccc2)c1	2.59µM	n	n	n	10µM	n	u	u	u	n
COc1ccc(C2C(C(=O)Nc3ccccc3OC)=C(C)Nc3c(C(=O)Nc4ccccc4)cnn32)c(OC)c1 (centres undefined)	u	n	n	x	n	x	x	x	x	x
COc1ccc(-c2cccc([C@H]3[C@@H]4C=CCC[C@@]4(C)C(=O)N3Cc3ccccc3)c2)cc1	n	n	n	u	u	n	x	x	x	x
O=C(CSc1ccc2nnc(CCNS(=O)(=O)c3ccccc3)n2n1)Nc1nc2ccccc2s1	u	n	n	n	u	n	x	x	x	x
CN(C)c1ncnc2c1nnn2C1OC(CO)C(O)C1O (centres undefined)	x	x	n	x	0.56µM	u	2.1µM	u	u	n
CC[C@]12c3[nH]c4cc(-c5ccco5)ccc4c3CCN1C(=O)[C@@H](CC(=O)NCCC1=CCCCC1)C[C@@H]2C(=O)N1CCN(C(=O)c2ccco2)CC1	u	n	n	n	14.1µM	u	u	n	u	n
O=S(=O)(CC(CN1CCCCC1)N1CCCCC1)c1ccc2ccccc2c1 (centres undefined)	u	n	11µM	n	3.2µM	n	13µM	13µM	u	u
O=C(CN1C(=O)c2ccccc2S1(=O)=O)N1CCN(c2ccccc2F)CC1	n	n	n	n	n	u	x	x	x	x
Nc1nc(N)c2c(ccc3c2ccn3Cc2cccc([N+](=O)[O-])c2)n1	x	x	n	u	3.5µM	u	4.6µM	0.29µM	u	13µM
C[C@]12c3[nH]c4ccccc4c3CCN1C(=O)C(CC(=O)NCc1cccc(C(F)(F)F)c1)C[C@@H]2C(=O)N1CCOCC1 (some centres undefined)	n	n	n	n	n	n	x	x	x	x
Clc1ccc(-n2nnnc2Sc2ncnc3sccc23)cc1	n	n	n	u	10µM	x	4.6µM	16µM	2.9µM	u
Cc1cccc(NC(=O)CSc2n[nH]c(-c3ccncc3)n2)c1	n	n	n	n	3.5µM	n	5.2µM	n	10µM	n
COc1cc(OC)cc(OC(=O)C2CCN(C3=NS(=O)(=O)c4ccccc43)CC2)c1	n	n	n	x	n	u	x	x	x	x
SMILES	Nrf2 block	A549 viability	HepG2 tox-1	ATXN2 expr inh	TGFb inhibitor	ATXN viability	TGFb CAGA inh	HepG2 tox-2	TGFb CCL64 inh	COP TGFb inh
CCc1ccc(CN(C)C(=O)c2cc(COc3cccc4cnccc34)on2)cc1	n	n	n	x	10µM	n	u	u	u	n
CCN(CC(O)Cn1c2ccccc2c2ccccc21)S(=O)(=O)c1ccc(C)cc1 (centres undefined)	u	n	n	n	10µM	n	21µM	u	u	n
COc1ccccc1CNC(=O)C1CCN(Cc2nc(-c3ccc(OC)c(OC)c3)oc2C)CC1	n	n	n	n	n	n	x	x	x	x
CN(C)S(=O)(=O)c1ccc(Cl)c(NC(=O)CN2CCC(Cc3ccccc3)CC2)c1	n	n	n	n	u	n	13µM	u	u	n
O=C(Nc1ccccn1)c1ccc([N+](=O)[O-])o1	n	n	n	x	10µM	n	16µM	u	u	n
COc1cccc(NC(=O)C(NCC2CCCCC2)c2ccccc2)c1 (centres undefined)	n	n	n	n	n	n	x	x	x	x
CC(C)c1ccccc1OCC(=O)NC1CCCc2ccccc21 (centres undefined)	u	n	n	n	16µM	n	18µM	u	u	n
COc1cccc(NC(=O)CC(C)S(=O)(=O)c2ccc3c(c2)NC(=O)CO3)c1 (centres undefined)	n	n	n	n	n	n	x	x	x	x
CC[C@H](C=C[C@@H](C)[C@H]1CC[C@H]2[C@@H]3CC=C4C[C@@H](O)CC[C@]4(C)[C@@H]3CC[C@]12C)C(C)C	x	x	x	n	x	x	x	x	x	x
CNC(=O)COC(=O)c1[nH]c(C)c(C(C)=O)c1C	n	n	n	n	n	n	x	x	x	x
Cn1c(NCc2ccco2)nc2c1c(=O)n(Cc1ccc(Cl)cc1)c(=O)n2C	u	n	n	n	n	n	x	x	x	x
CCOC(=O)N1CCC(NC(=O)c2cnn(-c3cccc(F)c3)c2-n2cccc2)CC1	n	n	n	x	n	x	x	x	x	x
CCn1c(=O)cc(SCC(=O)Nc2cc(Cl)ccc2OC)c2ccccc21	u	n	n	u	u	u	x	x	x	x
CN(C)c1ccc(/C=C/c2cccc[n+]2[O-])cc1	n	n	n	n	n	x	x	x	x	x
